This note sets out measurements from PubChem BioAssay (NCATS).

A number with no mark means an inactive call. Results filed as inconclusive are left out. Calls of active or inactive are those of the source. Unless noted, calls follow the shape of the dose curve; as a rule, active = well fitted curve in the direction sought with a large enough effect; inconclusive = small, poorly fitted or top-dose-only effect, or another doubt; inactive = no such curve, though single readings can be large; an effect the other way counts as inactive or inconclusive.

Test [1] is described as follows: qHTS assay for small molecule activators of the p53 signaling pathway (AID 651743; active = well fitted activation curve with a large enough effect in the signal ratio, not every such curve was filed as active; the % refers to the signal ratio; also: % of control where 0% means no effect). Conditions: HCT-116 p53RE-bla, beta-lactamase FRET ratio, 16 h; activation: active compounds read high. An outline of the steps: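 Following 16 hours of compound exposure at 37 C, HCT-116 cells bearing the p53RE-bla reporter were loaded with LiveBLAzer B/G FRET substrate for 2 hours at room temperature and fluorescence intensity was recorded.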
On the technique in general: qHTS replaces the single test concentration by a dilution series.

Test [2] is described as follows: qHTS assay for environmental chemicals that activate the Aryl hydrocarbon Receptor (AhR) signaling pathway (AID 651777). Also: % of control where 0% means no effect; nearly all actives have a fitted effect of over 15% in size. Conditions: 1A2-DRE human hepatoma cells, luciferase, 24 h; activation: active compounds read high. An outline of the steps:
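Human hepatoma 1A2-DRE cells, stably carrying a dioxin response element and CYP1A2 promoter driving luciferase, were exposed to compounds for 24 hr at 37 C and 5% CO2. Luciferase signal was then read after 30 min One-Glo at room temperature.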

The target of test [3] is Peroxisome proliferator-activated receptor alpha (Homo sapiens) (UniProt Q07869). Nature of the test: qHTS assay for small molecule agonists of the peroxisome proliferator-activated receptor alpha (PPARalpha) signaling pathway (AID 651778). Also: % of control where 0% means no effect. As to conditions: PathHunter PPARalpha complementation, chemiluminescence, 6 h; active compounds read high. Put shortly:
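Enzyme-fragment complementation assay in which ligand-bound PPARalpha translocates and forms an active enzyme that generates chemiluminescence. Cells were plated overnight, exposed to compound for 6 hr at 37 C, and then given detection reagent for 60 min at room temperature.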

A short description of test [4]: qHTS assay for small molecule agonists of the antioxidant response element (ARE) signaling pathway measured by Nrf2-dependant transcriptional activity (AID 720636; active = well fitted curve in the direction sought with a large enough effect in the repeat runs; an effect the other way counts as inactive or inconclusive; also: % of control where 0% means no effect). Put shortly: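 ARE-luc HepG2 cells carrying an Nrf2-responsive luciferase reporter were plated in medium with 1% dialyzed FBS, left 6 hr at 37 C to attach, then exposed to compound for 16 hr. Luciferase luminescence was read after ONE-Glo addition.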

The nature of test [5]: qHTS Assay for Identifying Gametocytocidal Compounds (AID 743244).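 Also: % is scaled to controls: 0 for no effect and ±100 for the full control effect; actives lower the fluorescent signal which means gametocytes are killed.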 Conditions: P. falciparum 3D7 stage III-V gametocytes, alamarBlue, 72 h; max response: active compounds read low. An outline of the steps: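 Compounds are pinned into medium, gametocytes (stage III–V, 3D7, 20,000 cells/well) added, and plates held 72 h at 37 °C in 5% CO2. AlamarBlue follows for 24 h before fluorescence reading.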

Test [6] is described as follows: qHTS assay for cell viability of HEK293 cells (AID 743288). Also: % is scaled to controls: 0 for no effect and ±100 for the full control effect; nearly all actives have a fitted effect of over 50% in size. As to conditions: ATP luminescence (CellTiter-Glo), 18 h; max response: active compounds read low. Put shortly: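 Readout is luciferase-coupled ATP content (CellTiter-Glo luminescence, 30 min room temperature) as a measure of metabolically competent cells. Parental HEK293 cells were plated 5 h or more before compound addition, then treated 18 h at 37 C.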

The nature of test [7]: qHTS assay for cell viability of the p53RE-bla HCT-116 cell line (AID 743292). Also: % is scaled to controls: 0 for no effect and ±100 for the full control effect; nearly all actives have a fitted effect of over 55% in size. Put shortly: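 CellSensor p53RE-bla HCT-116 cells, 4,000/well, preincubated 5 h at 37 C, then exposed to compounds in DMSO for 16 h at 37 C. Viability read as CellTiter-Glo luminescence (intracellular ATP) after 30 min at room temperature.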
Test [8] is described as follows: P-glycoprotein substrates identified in KB-8-5-11 adenocarcinoma cell line, qHTS therapeutic library screen (AID 1346987). Also: nearly all actives have a fitted effect of over 65% in size. Also: potency is read from the fitted curve at half-maximal effect. Put shortly:
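Luminescence from CellTiter-Glo, read 5 min after addition, quantified survival of KB-8-5-11 (P-gp-overexpressing) cells exposed to compounds for 72 h. AC50 was derived from concentration-response curves.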

A short description of test [9]: Drug repurposing screens with cells derived from glioblastoma tumor samples (AID 1345199). Also: % is scaled to controls: 0 for no effect and ±100 for the full control effect; nearly all actives have a fitted effect of over 40% in size. Conditions: GBM patient neurospheres viability, ATP luminescence, 48 h; Potency: tumour line A; series mostly up to 45.9 µM. An outline of the steps:
(§1)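 Primary testing used CD133+ neurospheres from four GBM patients, seven concentrations, 48 h exposure and ATP-based viability; confirmation added three slower-growing patient lines.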

In test [10] the target is Nuclear receptor subfamily 1 group I member 2 (Rattus norvegicus) (UniProt Q9R1A7). As to the kind of experiment: qHTS assay for small molecule activators of the rat pregnane X receptor (rPXR) signaling pathway (AID 651751; call rule not given here; also: 0% is about no effect). As to conditions: rPXR reporter cells, luciferase (One-Glo), 24 h.
Test [11] in a line: qHTS assay for small molecule activators of the human pregnane X receptor (PXR) signaling pathway (AID 720659; call rule not given here; also: 0% is about no effect).
In test [12] the target is Luciferin 4-monooxygenase (Photinus pyralis) (UniProt P08659). As to the kind of experiment: Biochemical firefly luciferase enzyme assay for NPC (AID 624030).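 Also: purified P. pyralis luciferase at 10 nM with luciferin and ATP substrate; 0% = DMSO and -100% = full luciferase inhibition by PTC124 control; nearly all actives have a fitted effect of over 70% in size.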 Put shortly:
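Purified P. pyralis luciferase at 10 nM in 50 mM Tris Acetate (final), luminescence read within 5 minutes of enzyme addition to compounds. Activity normalised to PTC124 versus DMSO; concentration-response curves classed by r2, magnitude and activity.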

The next test concerns astro. As to the kind of experiment: Drug repurposing screens with cells derived from glioblastoma tumor samples (AID 1345199). Also: % is scaled to controls: 0 for no effect and ±100 for the full control effect; nearly all actives have a fitted effect of over 40% in size. As to conditions: viability, ATP luminescence, 48 h; series mostly up to 45.9 µM. An outline of the steps: as §1
Test [13] deals with Calcium and integrin-binding protein 1 (Homo sapiens) (UniProt Q99828). As to the kind of experiment: Primary qHTS for Identification of Calcium Integrin Binding Protein 1 (CIB1) Competitor (AID 1508620).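 Also: GST tagged CIB1 binding a fluorescein labelled alphaIIb integrin peptide tracer; top concentration of the series differs between compounds; % is scaled to controls: 0 for no effect and ±100 for the full control effect.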 An outline of the steps:
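Fluorescence polarization competition: GST-tagged CIB1 (1 uM final) preincubated with compound 15 min at room temperature, then FITC-labelled alphaIIb peptide (100 nM final) added. After 15 min at room temperature, polarization read at Ex 480/Em 540.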

Test [14] can be described thus: Primary qHTS for inhibitors of nuclear receptor binding SET domain protein 2 (NSD2) in an isogenic RCH-ACV NSD2 p.E1099K mutant (9B) (AID 1645876). Also: potency is read from the fitted curve at half-maximal effect; nearly all actives have a fitted effect of over 70% in size.
Test [15] in a line: Primary qHTS for inhibitors of nuclear receptor binding SET domain protein 2 (NSD2) in an RCH-ACV wild type WT cells (2C) (AID 1645877). Also: potency is read from the fitted curve at half-maximal effect; nearly all actives have a fitted effect of over 70% in size.
The target in test [16] is Glutathione peroxidase 1 (Homo sapiens) (UniProt P07203). Nature of the test: Primary qHTS Assay for Inhibitors of Recombinant Selenoprotein Glutathione Peroxidase 1 (GPX1) (AID 1845191). Also: % is scaled to controls: 0 for no effect and ±100 for the full control effect; nearly all actives have a fitted effect of over 65% in size. Put shortly:
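GR-coupled readout: NADPH consumption tracked by fluorescence, ex 340/em 450 nm, at t=0 and after 15 min at RT. Final mix 10 nM GPX1, 1 mM GSH, 0.5 mM CHP, 0.5 mM NADPH, 100 nM GR, 0.01% BSA, following 30 min enzyme–compound preincubation.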

Test [17] has as its target Phospholipid hydroperoxide glutathione peroxidase GPX4 (Homo sapiens) (UniProt P36969). As to the kind of experiment: Primary qHTS Assay for Inhibitors of Recombinant Selenoprotein Glutathione Peroxidase 4 (GPX4) (AID 1845192). Also: % is scaled to controls: 0 for no effect and ±100 for the full control effect; nearly all actives have a fitted effect of over 65% in size. Put shortly: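 Steps: GPX4 plus compound, 30 min RT; add GR/GSH/NADPH master mix; start with cumene hydroperoxide; read 340/450 nm fluorescence at 0 and 15 min. Finals were 200 nM GPX4, 1 mM GSH, 0.5 mM CHP, 0.5 mM NADPH, 100 nM GR.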

The target of test [18] is Luciferin 4-monooxygenase (Photinus pyralis) (UniProt P08659). Nature of the test: Primary firefly luciferase (FLuc) qHTS assay for identification of artifact compounds. (AID 1845220). Also: nearly all actives have a fitted effect of over 60% in size. Conditions: outcome: dose series up to 54.1 µM unless noted. An outline of the steps: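 D-luciferin and ATP (10 uM each, final) in Tris acetate buffer pH 7.6 were incubated with compounds for 15 min at room temperature. The reaction was started with 10 nM Photinus pyralis luciferase and luminescence read after 5 min. Percent inhibition was fitted to a 4-parameter Hill equation.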

The nature of test [19]: Primary fluorescence-based thiol-reactive (MSTI) qHTS assay for identification of artifact compounds. (AID 1845221).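 Also: thiol-reactive compounds lower the probe fluorescence signal; nearly all actives have a fitted effect of over 65% in size.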 An outline of the steps:
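Compounds were incubated 1 h at room temperature in the dark with the MSTI probe (4 uM) in PBS pH 7.4, 2% DMSO. Signals were normalized between Acetyl-MSTI and MSTI.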

In test [20] the test system is Nanoluciferase (engineered Oplophorus gracilirostris luciferase). As to the kind of experiment: Primary Nanoluciferase (NLuc) qHTS assay for identification of artifact compounds. (AID 1845222).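 Also: 0% = DMSO and -100% = no enzyme.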 An outline of the steps: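 Diluted conditioned medium from NLuc-expressing S16 cells treated with compounds for 15 min at room temperature, then Nano-Glo substrate added; luminescence read after 5 min. Percent inhibition versus no-enzyme and DMSO controls fitted to 4-parameter Hill equation.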

Test [21] can be described thus: Primary redox qHTS assay for identification of artifact compounds. (AID 1845223).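 Also: 0% = DMSO and 100% = reference compound.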 An outline of the steps:
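Redox-cycling detection via DTT (250 uM final) oxidation coupled to Amplex Red (25 uM)/HRP (250 mU/mL) in HBSS. 15 min preincubation plus 30 min after DTT, room temperature. Ex/Em 525/598 nm; 4-parameter Hill fit against DMSO and 10 uM DA3003.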

The test system of another test is JEG-3. Nature of the test: Primary qHTS to identify gynecologic anti-cancer compounds using libraries of approved drugs and bioactive compounds (AID 1345084). Also: % is scaled to controls: 0 for no effect and ±100 for the full control effect; nearly all actives have a fitted effect of over 55% in size. As to conditions: Gynecologic cancer cell panel viability, ATPlite luminescence, 48 h; series mostly up to 57.5 µM. An outline of the steps: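 Luminescence from the ATPlite ATP-monitoring reagent indicates viable cell number; lower signal means cytotoxicity. Cells received compound 16 h after seeding and were exposed for 48 h across five concentrations.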

The nature of test [22]: qHTS for Inhibitors of the Functional Ribonucleoprotein Complex (vRNP) of Lassa (LASV) Arenavirus: LASV Primary Screen - GLuc reporter signal (AID 1347082; calls by dose curve; tested in HEK293 reporter line; also: % is scaled to controls: 0 for no effect and ±100 for the full control effect; nearly all actives have a fitted effect of over 60% in size).

Phospholipid hydroperoxide glutathione peroxidase GPX4 (Homo sapiens), sequence (P36969 whole entry, looked up): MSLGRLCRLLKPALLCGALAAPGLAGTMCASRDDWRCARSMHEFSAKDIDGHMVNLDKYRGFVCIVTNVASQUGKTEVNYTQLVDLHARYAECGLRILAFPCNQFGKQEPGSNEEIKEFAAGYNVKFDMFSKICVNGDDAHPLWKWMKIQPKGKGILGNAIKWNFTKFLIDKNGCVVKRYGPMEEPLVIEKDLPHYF
Peroxisome proliferator-activated receptor alpha (Homo sapiens), sequence (Q07869 whole entry, looked up, the tested form may be a part): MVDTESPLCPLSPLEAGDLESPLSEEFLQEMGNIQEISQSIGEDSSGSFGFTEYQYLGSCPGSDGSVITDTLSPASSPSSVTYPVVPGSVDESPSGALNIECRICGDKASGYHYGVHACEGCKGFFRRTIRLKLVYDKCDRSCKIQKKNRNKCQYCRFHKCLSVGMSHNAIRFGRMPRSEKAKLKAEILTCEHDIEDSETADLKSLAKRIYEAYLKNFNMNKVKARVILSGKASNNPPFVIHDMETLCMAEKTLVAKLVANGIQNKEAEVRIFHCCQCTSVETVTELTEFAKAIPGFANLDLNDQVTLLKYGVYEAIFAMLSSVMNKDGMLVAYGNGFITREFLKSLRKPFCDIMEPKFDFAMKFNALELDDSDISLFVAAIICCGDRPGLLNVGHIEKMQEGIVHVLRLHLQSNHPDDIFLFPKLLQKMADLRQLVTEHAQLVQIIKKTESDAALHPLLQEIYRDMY
Luciferin 4-monooxygenase (Photinus pyralis), sequence (P08659 whole entry, looked up): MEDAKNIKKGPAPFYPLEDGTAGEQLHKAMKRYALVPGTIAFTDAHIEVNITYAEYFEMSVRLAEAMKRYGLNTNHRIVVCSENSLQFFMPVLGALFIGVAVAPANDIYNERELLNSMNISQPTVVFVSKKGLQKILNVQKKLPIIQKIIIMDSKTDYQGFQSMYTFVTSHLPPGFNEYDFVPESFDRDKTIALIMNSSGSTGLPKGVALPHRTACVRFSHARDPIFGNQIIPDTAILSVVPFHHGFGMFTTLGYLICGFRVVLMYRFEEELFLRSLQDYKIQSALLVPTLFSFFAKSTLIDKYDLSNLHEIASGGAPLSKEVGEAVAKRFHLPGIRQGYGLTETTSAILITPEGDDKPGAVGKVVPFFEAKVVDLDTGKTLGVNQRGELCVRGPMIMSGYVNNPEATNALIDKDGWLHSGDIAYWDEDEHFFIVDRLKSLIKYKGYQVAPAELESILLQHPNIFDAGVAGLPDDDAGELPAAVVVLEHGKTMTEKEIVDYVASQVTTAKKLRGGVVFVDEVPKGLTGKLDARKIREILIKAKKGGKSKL
Calcium and integrin-binding protein 1 (Homo sapiens), sequence (Q99828 whole entry, looked up): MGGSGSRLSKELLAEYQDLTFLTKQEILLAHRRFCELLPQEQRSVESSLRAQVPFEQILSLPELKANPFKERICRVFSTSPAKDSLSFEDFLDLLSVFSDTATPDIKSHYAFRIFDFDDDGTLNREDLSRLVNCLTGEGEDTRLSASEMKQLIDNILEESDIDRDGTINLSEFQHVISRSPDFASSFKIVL
Glutathione peroxidase 1 (Homo sapiens), sequence (P07203 whole entry, looked up): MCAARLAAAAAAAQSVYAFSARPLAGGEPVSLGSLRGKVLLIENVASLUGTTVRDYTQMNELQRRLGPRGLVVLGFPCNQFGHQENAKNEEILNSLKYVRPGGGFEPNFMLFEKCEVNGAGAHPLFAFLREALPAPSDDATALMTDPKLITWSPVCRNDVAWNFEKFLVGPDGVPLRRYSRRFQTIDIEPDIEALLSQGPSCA
Nuclear receptor subfamily 1 group I member 2 (Rattus norvegicus), sequence (Q9R1A7 whole entry, looked up): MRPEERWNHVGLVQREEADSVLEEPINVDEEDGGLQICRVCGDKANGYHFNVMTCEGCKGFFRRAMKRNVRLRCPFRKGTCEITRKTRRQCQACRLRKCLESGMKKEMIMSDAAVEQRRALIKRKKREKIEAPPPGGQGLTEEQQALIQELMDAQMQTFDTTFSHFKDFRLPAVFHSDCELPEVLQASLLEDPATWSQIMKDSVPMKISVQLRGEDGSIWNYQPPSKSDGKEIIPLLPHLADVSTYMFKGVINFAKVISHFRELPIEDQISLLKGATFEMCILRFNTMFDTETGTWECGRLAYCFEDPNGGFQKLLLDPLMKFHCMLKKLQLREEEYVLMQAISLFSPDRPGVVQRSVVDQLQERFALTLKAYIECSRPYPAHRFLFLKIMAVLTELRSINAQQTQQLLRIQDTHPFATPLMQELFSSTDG

For `C[C@]12CC[C@H]3[C@@H](CCC4=CC(=O)CC[C@@]43C)[C@@H]1CC[C@H]2O`, the activation was 0.0688% in test [1] and -2.33% in test [2]. Also, the max response in [3] is -2.25%; in [5], -4.18%; in [6] it was -7.89%; in test [10], 3.9%. For the same compound, the Potency entry in test [4] and in test [9] was “inactive” in each case. Also, the compound was classed as inactive in test [7] and in [11]. Moreover, the Potency in test [8] is 2590 nM (active).

`C1CN(P2(N3CC3)=NP(N3CC3)(N3CC3)=NP(N3CC3)(N3CC3)=N2)CCO1` (configuration not stated): the Potency entry (in test [12]; in test [8]; in test [9]; in the test with astro) was “inactive” in each case. Moreover, the max response in [5] is -9.28%.

Regarding `CC[C@@H](C)[C@H]1C(=O)O[C@H](C(C)C)C(=O)N(C)[C@@H]([C@@H](C)CC)C(=O)O[C@H](C(C)C)C(=O)N(C)[C@@H]([C@H](C)CC)C(=O)O[C@H](C(C)C)C(=O)N1C`, the Potency entry in test [13], in test [16], in test [17], in test [19], in test [20] and in test [21] was “inactive” each time. In addition, the Potency entry in the test on JEG-3 is “inactive”. The Potency is 4300 nM (active) in [14] and 1710 nM (active) in test [15]. Also, in test [18], the outcome is “inactive [at 25.7 µM]”.

As for `COc1cc2c(cc1OC)-c1c(OC)c(OC)c(OC)c3ccnc(c13)C2=O`, in test [22], the Potency result is “inactive”.
